Where a name gives a salt, the structure may show the parent alone. ± gives the standard deviation or the standard deviation of the averaged measurements.

What all share (settings): 25 µM; exposure: 24-48 hpf
For experiment [1], the system named is Danio rerio Tg(wt1b:EGFP) embryo, pronephros. The experiment in a line: glomerular separation, fold change vs DMSO control; higher = glomeruli further apart (abnormal). An outline of the steps:
(§1)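 Each feature value is a fold change relative to the mean of same-day DMSO-treated embryos. Embryos of the Tg(wt1b:EGFP) zebrafish line, dechorionated, received 25 μM compound in 0.5% DMSO from 24 to 48 hpf at 28.5°C, in HEPES-buffered E3 with 0.003% PTU. Distances and angles were computed by a Fiji macro from 16 manually set reference points on maximum projections of dorsal pronephros images, and values beyond 2 SD of the feature mean were removed.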

Experiment [2] shares this test system. The experiment in a line: glomerular width (mean of left and right), fold change vs DMSO control; higher = wider glomerulus. An outline of the steps:
as §1

Experiment [3] shares this test system. The experiment in a line: fraction of imaged embryos annotated as normal kidney; higher = less nephrotoxic; extreme values may be limits of the assay. An outline of the steps: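 The value given is the share of embryos in each treatment scored as having a normal kidney. To obtain it, dechorionated Tg(wt1b:EGFP) zebrafish embryos were treated from 24 to 48 hpf at 28.5°C with 25 μM compound in 0.5% DMSO, in 5 mM HEPES-buffered E3 with 0.003% PTU. Pronephroi were imaged by widefield fluorescence (470 nm, 10 z-slices), and every embryo was annotated by hand from maximum projections.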

Experiment [4] has the same test system. The experiment is described as follows: pronephric angle neck segment to proximal convoluted tubule (mean of left and right), fold change vs DMSO control; higher = larger pronephric angle. A digest of the protocol: as §1

Compound `Clc1ccc(C(OCCN2CCCCC2)c2ccccc2)cc1` (stereo unspecified) [Cloperastine hydrochloride] gave a glomerular separation in experiment [1] of 0.819 ± 0.35. For the same compound, the glomerular width in experiment [2] is 1.04 ± 0.069. In experiment [3], the “fraction of imaged embryos annotated as normal kidney” value (“fraction of imaged embryos annotated” for short) was determined as 0.917. Besides, the “pronephric angle neck segment” value in experiment [4] is 0.994 ± 0.0094.

`C[C@]12CC[C@H](O)C[C@H]1CC[C@@H]1[C@@H]2C[C@@H](O)[C@]2(C)[C@@H](C3=CC(=O)OC3)CC[C@]12O` [Digoxigenin] displayed a glomerular separation in experiment [1] of 0.711 ± 0.21. For the same compound, in experiment [2], the glomerular width is 0.994 ± 0.017. Also, the “fraction of imaged embryos annotated” value in experiment [3] is 0.917. Also, the “pronephric angle neck segment” value in experiment [4] worked out at 0.9639 ± 0.0077.

`CC(=O)[C@H]1CC[C@H]2[C@@H]3CC[C@H]4C[C@H](O)CC[C@]4(C)[C@H]3C(=O)C[C@]12C` [Alfaxalone] gave a glomerular separation in experiment [1] of 0.896 ± 0.36. In addition, the glomerular width in experiment [2] turned out to be 0.957 ± 0.0043. For the same compound, the “fraction of imaged embryos annotated” value in experiment [3] was 0.583. Moreover, the “pronephric angle neck segment” value in experiment [4] is 1.02 ± 0.027.

With `CN1[C@@H]2C[C@@H](OC(=O)[C@H](CO)c3ccccc3)C[C@H]1[C@@H]1O[C@@H]12` [Scopolamine hydrochloride], the glomerular separation in experiment [1] is 0.986 ± 0.42. This compound also returned a glomerular width in experiment [2] of 1.09 ± 0.054. Also, the “fraction of imaged embryos annotated” value in experiment [3] worked out at 0.833. Further, the “pronephric angle neck segment” value in experiment [4] was 0.984 ± 0.036.

Turning to `c1ccc2c(c1)Nc1ccccc1S2` [Phenothiazine], the glomerular separation in experiment [1] is 1.35 ± 0.6. For the same compound, in experiment [2], the glomerular width came out at 0.851 ± 0.062. Moreover, the “fraction of imaged embryos annotated” value in experiment [3] stood at 0.75. The “pronephric angle neck segment” value in experiment [4] came out at 1.101 ± 0.002.

In experiment [1], `O=[N+]([O-])O[C@H]1CO[C@H]2[C@@H]1OC[C@H]2O[N+](=O)[O-]` [Isosorbide dinitrate] returned a glomerular separation of 1.15 ± 0.34. This compound also returned a glomerular width in experiment [2] of 0.9189 ± 0.0074. In addition, the “fraction of imaged embryos annotated” value in experiment [3] worked out at 0.833. Also, the “pronephric angle neck segment” value in experiment [4] was determined as 1.02 ± 0.024.

`CC(C)c1c(CN(C)C(C)Cc2ccccc2)n(C)n(-c2ccccc2)c1=O` (stereo unspecified) [Famprofazone] gave a glomerular separation in experiment [1] of 0.985 ± 0.39. The same compound returned a glomerular width in experiment [2] of 0.985 ± 0.031. The “fraction of imaged embryos annotated” value in experiment [3] was 0.917. Also, the “pronephric angle neck segment” value in experiment [4] amounted to 1.084 ± 0.0087.

With `C[C@H](N)[C@H](O)c1ccc(O)c(O)c1` [Levonordefrin], the glomerular separation in experiment [1] came to 1.13 ± 0.33. Further, the glomerular width in experiment [2] was found to be 1.04 ± 0.016. In experiment [3], the “fraction of imaged embryos annotated” value was found to be 0.667. Further, in experiment [4], the “pronephric angle neck segment” value is 0.982 ± 0.012.

In experiment [1], `CN1CCN(C(=O)OC2c3nccnc3C(=O)N2c2ccc(Cl)cn2)CC1` (stereo unspecified) [Zopiclone] gave a glomerular separation of 1.06 ± 0.41. In addition, the glomerular width in experiment [2] is 0.93 ± 0.014. In experiment [3], the “fraction of imaged embryos annotated” value is 1. Further, in experiment [4], the “pronephric angle neck segment” value came to 0.98709 ± 0.00059.

Source of the values: the supplement of paper PMC7366291.
